NALP1 yeast inh – NALP1 inhibition | S. cerevisiae NALP1/ASC/caspase-1 growth, X-gal OD620, 72 h | actives 0.61% (n = 280,000) | AID 2071 | inhibition, % at 10 µM; in the data active = inhibition mostly above about 24%, no sharp cut-off; inactive = mostly below about 32%
tim23-1 inh – tim23-1 yeast growth inhibition; S. cerevisiae tim23-1 growth, BacTiter-Glo luminescence, 24 h; inhibition, % at 20 µM; actives 1.3% (n = 330,000);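 active = growth inhibition of the mutant yeast at or above 50%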;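 note: temperature-sensitive mutant grown at 25 °C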
TIM10 inh – TIM10 yeast growth inhibition; AID 463195; actives 1.4% (n = 330,000); S. cerevisiae TIM10 strain growth, BacTiter-Glo luminescence, 24 h; inhibition, % at 10 µM;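 active = inhibition of 40% or more at the single tested concentration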;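 note: wild-type TIM10 isogenic control strain grown at permissive 25 °C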
NLRP3 yeast inh – inhibitors of NALP3 inflammasome in yeast; Yeast reconstituted NLRP3/ASC/caspase-1, beta-gal luminescence, 24 h; inhibition, % at 10 µM; actives 0.39% (n = 330,000); AID 2825;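 active = inhibition of 50% or more; inactive = inhibition below 50%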
tim10-1 inh – growth inhibitors of tim10-1 mutant yeast | inhibition, % at 20 µM | AID 463190 | actives 2.2% (n = 330,000) | S. cerevisiae tim10-1 ts strain growth, BacTiter-Glo, 24 h;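 active = inhibition of at least 40%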;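 note: mutant grown at 25 °C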
tim23-1 confirm – confirmation of tim23-1 mutant yeast growth inhibitors | AID 463218 | actives 83% (n = 4,400) | S. cerevisiae tim23-1 growth, BacTiter-Glo luminescence, 24 h | shares compounds with tim23-1 inh | inhibition, % at 20 µM;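 active = inhibition above about 39% in either of two replicate wells at 20 µM, limit read from the data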;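 note: temperature-sensitive tim23-1 mutant grown at 25 °C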
Hits are given with their value. Only some compounds are listed: those with a hit (about 4.1% of all), similar ones and a draw of the others.

How did O=C1OC(/C=C/c2ccc(Cl)cc2)=NC/1=C/c1ccco1 do in these assays?
NALP1 yeast inh: inactive; tim23-1 inh: 60.2; TIM10 inh: inactive; NLRP3 yeast inh: inactive; tim10-1 inh: inactive; tim23-1 confirm: 41.9

How did CSc1ccc(/C=C(\C#N)C(=O)NC2CCCCC2)cc1 do in these assays?
NALP1 yeast inh: inactive; tim23-1 inh: inactive; TIM10 inh: inactive; NLRP3 yeast inh: inactive; tim10-1 inh: inactive; tim23-1 confirm: 50.8

What do the screens show for `CCN(Cc1ccccc1)C(=O)c1ccc(C)c(S(=O)(=O)N2CCCCC2)c1`?
tim23-1 inh: 50.0; TIM10 inh: inactive; NLRP3 yeast inh: inactive; tim10-1 inh: inactive; tim23-1 confirm: inactive

Results for COc1cc(C(=O)N/N=C(\c2ccccc2)c2ccccn2)cc(OC)c1OC ?
NALP1 yeast inh: inactive; tim23-1 inh: inactive; TIM10 inh: inactive; NLRP3 yeast inh: inactive; tim10-1 inh: inactive

Results for CCCC(C)C(=O)Nc1nnc(CCc2ccccc2)s1 (stereo unspecified) ?
NALP1 yeast inh: inactive; tim23-1 inh: inactive; TIM10 inh: inactive; NLRP3 yeast inh: inactive; tim10-1 inh: inactive

What do the screens show for `CCCCC[C@H]1CN(C2CCCCC2)C(=O)[C@@H]1CC(=O)NCc1ccccc1`?
NALP1 yeast inh: inactive; tim23-1 inh: inactive; TIM10 inh: inactive; NLRP3 yeast inh: inactive; tim10-1 inh: inactive

Results for CCC1CN(C(=O)NCc2ccc(C)cc2)c2ccccc2O1 (stereo unspecified) ?
NALP1 yeast inh: inactive; tim23-1 inh: inactive; TIM10 inh: inactive; NLRP3 yeast inh: inactive; tim10-1 inh: inactive

What do the screens show for `O=C(N/N=C/c1c[nH]c2ccccc12)c1sc2ccccc2c1Cl`?
NALP1 yeast inh: inactive; tim23-1 inh: inactive; TIM10 inh: inactive; NLRP3 yeast inh: inactive; tim10-1 inh: inactive

How did C=CCc1ccccc1OCC(=O)N/N=C/c1ccc(OC(C)=O)cc1OC(C)=O do in these assays?
NALP1 yeast inh: inactive; tim23-1 inh: 63; TIM10 inh: inactive; NLRP3 yeast inh: inactive; tim10-1 inh: inactive; tim23-1 confirm: 55

What do the screens show for `COc1ccccc1NC(=S)NC(=O)CC(C)C`?
NALP1 yeast inh: inactive; tim23-1 inh: 51; TIM10 inh: inactive; NLRP3 yeast inh: inactive; tim10-1 inh: inactive; tim23-1 confirm: inactive

Results for Cc1ccc(/C=N/n2c(COc3ccccc3)n[nH]c2=S)cc1 ?
NALP1 yeast inh: inactive; tim23-1 inh: 53; TIM10 inh: inactive; NLRP3 yeast inh: inactive; tim10-1 inh: inactive; tim23-1 confirm: inactive

Results for CCOc1ccc(NS(=O)(=O)c2c(C)nc3sc(CC)nn3c2=O)cc1 ?
NALP1 yeast inh: inactive; tim23-1 inh: inactive; TIM10 inh: inactive; NLRP3 yeast inh: inactive; tim10-1 inh: inactive

What do the screens show for `O=C(c1ccccc1)N1N=C(c2cccs2)CC1c1ccccc1O` (stereo unspecified)?
NALP1 yeast inh: inactive; tim23-1 inh: 57; TIM10 inh: inactive; NLRP3 yeast inh: inactive; tim10-1 inh: inactive; tim23-1 confirm: 43

Results for O=C(CSc1cccs1)Nc1ccc2ccccc2c1 ?
NALP1 yeast inh: inactive; tim23-1 inh: 55; TIM10 inh: inactive; NLRP3 yeast inh: inactive; tim10-1 inh: inactive; tim23-1 confirm: 57

Results for O=C(Nc1scc(-c2ccc(F)cc2)c1C(=O)O)c1ccco1 ?
NALP1 yeast inh: inactive; tim23-1 inh: inactive; TIM10 inh: inactive; NLRP3 yeast inh: inactive; tim10-1 inh: inactive

What do the screens show for `c1ccc(CSc2nc3ncncc3[nH]2)cc1`?
NALP1 yeast inh: inactive; tim23-1 inh: inactive; TIM10 inh: inactive; NLRP3 yeast inh: inactive; tim10-1 inh: inactive

How did Cc1cccc(C(=O)Nc2ccc(C(=O)/C=C/c3ccncc3)cc2)c1 do in these assays?
NALP1 yeast inh: inactive; tim23-1 inh: 62.4; TIM10 inh: inactive; NLRP3 yeast inh: inactive; tim10-1 inh: inactive; tim23-1 confirm: 59.3

Results for O=C(N/N=C/c1cc(Br)cc(Br)c1O)c1cccc(N2CCCC2=O)c1 ?
NALP1 yeast inh: inactive; tim23-1 inh: 50.8; TIM10 inh: inactive; NLRP3 yeast inh: inactive; tim10-1 inh: inactive; tim23-1 confirm: 55.7

How did Cc1cc(C)c(NC(=O)CN(C)C(=O)CNC(=O)c2cccs2)c(C)c1 do in these assays?
tim23-1 inh: inactive; TIM10 inh: inactive; NLRP3 yeast inh: inactive; tim10-1 inh: inactive

How did Cc1ccc(C2CC(c3cccs3)=NN2C(=O)CCl)cc1 (stereo unspecified) do in these assays?
NALP1 yeast inh: inactive; tim23-1 inh: 64; TIM10 inh: inactive; NLRP3 yeast inh: inactive; tim10-1 inh: inactive; tim23-1 confirm: inactive

Results for COc1ccc(/C=C/C(=O)OCC(=O)NCCC2=CCCCC2)cc1S(=O)(=O)N1CCOCC1 ?
NALP1 yeast inh: inactive; tim23-1 inh: inactive; TIM10 inh: inactive; NLRP3 yeast inh: inactive; tim10-1 inh: inactive

How did CCCN1C(=O)C(=O)c2cc(Cl)ccc21 do in these assays?
tim23-1 inh: 61.4; TIM10 inh: inactive; NLRP3 yeast inh: inactive; tim10-1 inh: inactive; tim23-1 confirm: 39.9

Results for Cc1ccc(-c2cc3nc(-c4ccccc4)cc(N4CCC5(CC4)OCCO5)n3n2)cc1 ?
NALP1 yeast inh: inactive; tim23-1 inh: inactive; TIM10 inh: inactive; NLRP3 yeast inh: inactive; tim10-1 inh: inactive

Results for CCOc1nc2ccccc2cc1C=O ?
NALP1 yeast inh: inactive; tim23-1 inh: 72; TIM10 inh: inactive; NLRP3 yeast inh: inactive; tim10-1 inh: inactive; tim23-1 confirm: 59

Results for COc1ccccc1NC(=O)c1ccc(NC(=O)C2CC2C)cc1 (stereo unspecified) ?
tim23-1 inh: 52.2; TIM10 inh: inactive; NLRP3 yeast inh: inactive; tim10-1 inh: inactive; tim23-1 confirm: 48.3

How did O=S1(=O)CCC(N=Cc2cc(Br)ccc2O)C1 (stereo unspecified) do in these assays?
NALP1 yeast inh: inactive; tim23-1 inh: 55.5; TIM10 inh: inactive; NLRP3 yeast inh: inactive; tim10-1 inh: inactive; tim23-1 confirm: 43.0

What do the screens show for `Cc1ccc(C(C)C)c(Oc2nnnn2-c2ccccc2)c1`?
NALP1 yeast inh: inactive; tim23-1 inh: inactive; TIM10 inh: inactive; NLRP3 yeast inh: inactive; tim10-1 inh: inactive

What do the screens show for `Cn1c(=NC(=O)c2ccccc2[N+](=O)[O-])sc2cccc(F)c21`?
NALP1 yeast inh: inactive; tim23-1 inh: 97; TIM10 inh: inactive; NLRP3 yeast inh: inactive; tim10-1 inh: inactive; tim23-1 confirm: inactive

How did COCCN(CC(=O)Nc1cccc(C)c1C)C(=O)CN1C(=O)NC2(CCCCC2)C1=O do in these assays?
tim23-1 inh: inactive; TIM10 inh: inactive; NLRP3 yeast inh: inactive; tim10-1 inh: inactive

How did CCCCCOc1ccc(C(=O)NCC2(c3ccccc3)CCOCC2)cc1 do in these assays?
NALP1 yeast inh: inactive; tim23-1 inh: 51; TIM10 inh: inactive; NLRP3 yeast inh: inactive; tim10-1 inh: inactive; tim23-1 confirm: 46

Results for CCOC(=O)c1ccc2[nH]c3c(c2c1)CCCC3O (stereo unspecified) ?
NALP1 yeast inh: inactive; tim23-1 inh: inactive; TIM10 inh: inactive; NLRP3 yeast inh: inactive; tim10-1 inh: inactive

How did CC(C)OCCCNC(=O)c1c(N)n(/N=C/c2cccs2)c2nc3ccccc3nc12 do in these assays?
NALP1 yeast inh: inactive; tim23-1 inh: inactive; TIM10 inh: inactive; NLRP3 yeast inh: inactive; tim10-1 inh: inactive

How did COc1ccc2nc(/C=N/NC(=O)[C@H](C)NC(=O)OC(C)(C)C)ccc2c1 do in these assays?
NALP1 yeast inh: inactive; tim23-1 inh: inactive; TIM10 inh: inactive; NLRP3 yeast inh: inactive; tim10-1 inh: inactive

Screening data deposited in PubChem BioAssay by Sanford-Burnham Center for Chemical Genomics.
